Hits are enriched below; roughly 3.1% of the tested compounds scored in any of these assays.
ATG4B inh = ATG4B protease inhibitors, primary screen, biochemical, fluorescence, uHTS; inhibition, % at 8.33 µM; ATG4B cleavage of LC3-PLA2, NBD-HPC fluorescence, 1 h; hit rate 0.51% among 340,000; in the data active = inhibition above about 40%
Target sequence (Q9Y4P1 whole entry, looked up): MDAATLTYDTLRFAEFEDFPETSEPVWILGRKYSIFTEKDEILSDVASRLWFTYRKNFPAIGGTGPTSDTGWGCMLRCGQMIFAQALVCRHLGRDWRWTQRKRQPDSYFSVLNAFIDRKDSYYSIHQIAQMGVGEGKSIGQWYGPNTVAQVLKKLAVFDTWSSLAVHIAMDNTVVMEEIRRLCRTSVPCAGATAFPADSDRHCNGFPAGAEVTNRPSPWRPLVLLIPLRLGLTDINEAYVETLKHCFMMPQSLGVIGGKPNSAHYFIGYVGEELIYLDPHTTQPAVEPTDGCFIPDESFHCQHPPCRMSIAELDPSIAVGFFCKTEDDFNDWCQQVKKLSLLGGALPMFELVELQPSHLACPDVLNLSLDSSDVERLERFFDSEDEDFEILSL
FAS TE block = FAS thioesterase domain inhibitors, primary screen, biochemical, fluorescence intensity, uHTS. recombinant FAS-TE, OMFH fluorogenic substrate, fluorescence endpoint. inhibition, % at 15 µM. hit rate 0.67% among 360,000. AID 602261, 2012;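 active = compounds whose normalised, plate-corrected inhibition of enzyme fluorescence in the single-dose primary screen is 50% or more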;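 also: 0% = DMSO with enzyme and 100% = substrate without enzyme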
NadD block = inhibitors of S. aureus NadD, primary screen, biochemical, colorimetric, uHTS | Nicotinate-nucleotide adenylyltransferase NadD (Staphylococcus aureus N315) | AID 602399, 2012 | hit rate 0.78% among 360,000 | inhibition, % at 20 µM | purified NadD enzyme, colorimetric absorbance read-out; in the data active = inhibition above about 26%
SUMO Mot1 rescue = yeast Mot1-301 growth rescue at high temperature, primary screen, SUMOylation pathway inhibitor project, S. cerevisiae, ATP luminescence, 38.5C; S. cerevisiae Mot1-301 growth rescue; percent above DMSO median, 100 means doubled; hit rate 1% among 320,000; growth rescue, % at 18.8 µM; AID 2716, 2010;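 active = every valid replicate shows activation above 250% relative to neutral control wells; inactive = the rest, any valid replicate at or below 250%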;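 also: OY570 slx delta 5 strain wells were the positive control but not used for scaling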
Calb FLC = C. albicans growth inhibition with fluconazole, primary screen, CaCi-2 strain, Alamar Blue fluorescence; C. albicans CaCi-2 (fluconazole-resistant clinical isolate) + fluconazole, 48 h; growth inhibition, % (test concentration not listed); hit rate 0.57% among 300,000;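 active = growth inhibition above about 58% in most replicates, limit read from the data, passing the limit was not always enough; inconclusive = exactly half the replicates above a set limit; inactive = most replicates below a set limit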;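 also: all wells also contain fluconazole at 8 µg/ml as a sub-toxic cotreatment; 0% = median of DMSO wells and 100% = median of geldanamycin control wells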
FAS-TE conf = FAS thioesterase domain inhibitors, confirmation, biochemical, fluorescence intensity, single concentration. recombinant FAS-TE, OMFH fluorogenic substrate. inhibition, % at 15 µM. hit rate 45% among 2,300. shares compounds with FAS TE block;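 active = compounds inhibiting the enzyme by at least 50% at 15 µM in any one of the replicates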;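 also: 0% = enzyme with DMSO only and 100% = wells lacking enzyme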
An asterisk follows results filed as active.

`Nc1c(C(=O)CSc2n[nH]c(-c3ccccc3)n2)c(=O)[nH]c(=O)n1C1CC1` gave ATG4B inh -3, FAS TE block -2 and NadD block -4.
For O=c1c2c3c(sc2nc(NCCO)n1CCc1ccccc1)CCCCC3 the results were ATG4B inh 28, FAS TE block 50*, NadD block 2, SUMO Mot1 rescue 20, Calb FLC -31 and FAS-TE conf 16.
Screening O=C(NN=Cc1ccccc1O)c1cccc([N+](=O)[O-])c1 returned ATG4B inh -2, FAS TE block 61*, NadD block 0 and FAS-TE conf 4.
O=C(CN1c2ccccc2Sc2ccccc21)N/N=C/c1ccc([N+](=O)[O-])cc1 was read as ATG4B inh -6, FAS TE block 69*, NadD block 22, SUMO Mot1 rescue 1, Calb FLC -1 and FAS-TE conf 16.
For CCOCCCn1c(=NC(C)=O)c(C#N)cc2c(=O)n3ccccc3nc21 the results were ATG4B inh 5, FAS TE block 6, NadD block 3, SUMO Mot1 rescue -4 and Calb FLC -18.
Screening NS(=O)(=O)c1cccc(NC(=O)CCSc2ccccc2Cl)c1 returned ATG4B inh -13, FAS TE block 2, NadD block -9, SUMO Mot1 rescue 3 and Calb FLC -2.
For COC(=O)[C@@]1(C(C)C)N=C(c2cc(OC)c(OC)c(OC)c2)[C@]2(O1)C(=O)N(Cc1ccc(OC)cc1)c1ccc(Br)cc12 the results were FAS TE block 53*, NadD block 2 and FAS-TE conf 14.
CC(=O)NC1=NN(C(C)=O)C2(CCCC2)S1 was read as ATG4B inh -4, FAS TE block -2, NadD block 1, SUMO Mot1 rescue -6 and Calb FLC 16.
`CC(=O)Nc1ccc(OCCOc2ccc(/C=C3\C(=N)N4N=C(C)SC4=NC3=O)cc2)cc1` gave ATG4B inh -10, FAS TE block -1, NadD block 12, SUMO Mot1 rescue 70 and Calb FLC -9.
C/C(=N\Nc1ccccn1)c1ccc(S(=O)(=O)NCc2ccco2)cc1 was read as ATG4B inh -9, FAS TE block 54*, NadD block -5, SUMO Mot1 rescue -14, Calb FLC 0 and FAS-TE conf 40*.
`C/C(=N\NC(=O)c1ccccc1O)c1ccc(NC(=O)c2ccccc2)cc1` gave ATG4B inh -3, FAS TE block -4, NadD block 3, SUMO Mot1 rescue -1 and Calb FLC -7.
CCN(CC)S(=O)(=O)c1ccc(-n2cnc3cc(C)c(C)cc32)nc1 was read as ATG4B inh -11, FAS TE block 57*, NadD block -9, SUMO Mot1 rescue -6, Calb FLC 15 and FAS-TE conf 61*.
O=C(Nc1cnn(C23CC4CC(CC(C4)C2)C3)c1)c1cnn2c(C(F)(F)F)cc(-c3ccco3)nc12 was read as ATG4B inh 1, FAS TE block 61*, NadD block 4, SUMO Mot1 rescue 17, Calb FLC -10 and FAS-TE conf -1.
Screening O=C1OCCN1C(=O)[C@H]1[C@H](c2ccc([N+](=O)[O-])cc2)C(c2ccc(F)cc2)=NN1c1ccccc1 returned ATG4B inh 1, FAS TE block 84*, NadD block 10 and FAS-TE conf 41.
Screening CC(C)C(NC(=O)C12CC3CC(CC(C3)C1)C2)C(=O)N/N=C/C1=C(N2CCOCC2)C(=C\c2cccc([N+](=O)[O-])c2)/CC1 (stereo not given) returned ATG4B inh 4, FAS TE block 64*, NadD block 11, SUMO Mot1 rescue -32, Calb FLC -4 and FAS-TE conf 14.
For O=C1Nc2cc(C(=O)N3CCN(c4ccccc4F)CC3)ccc2NC1CSCc1ccccc1F (stereo not given) the results were SUMO Mot1 rescue 7 and Calb FLC 3.
O=C(/C=C/c1ccc(Cl)cc1)NC(=S)Nc1ccc(NC(=O)c2ccco2)cc1 was read as ATG4B inh 13, FAS TE block -4, NadD block 23, SUMO Mot1 rescue 18 and Calb FLC -9.
For Cc1ccc(C)c(S(=O)(=O)ON2C(=O)c3ccccc3C2=O)c1 the results were ATG4B inh 12, FAS TE block 83*, NadD block -1, SUMO Mot1 rescue 63 and FAS-TE conf 88*.
For CC(C)NC(=O)c1sc(=S)n2c1[nH]c(=O)c1ccc(C(=O)NCCc3ccc(Cl)cc3)cc12 the results were ATG4B inh 5, FAS TE block 64*, NadD block 23, SUMO Mot1 rescue 0, Calb FLC -8 and FAS-TE conf 9.
Screening O=C(N/C(=C\c1ccco1)C(=O)N1CCOCC1)c1ccc([N+](=O)[O-])cc1 returned ATG4B inh -6, FAS TE block 17, NadD block -4, SUMO Mot1 rescue -1 and Calb FLC 2.
Screening COc1cc(S(=O)(=O)Nc2ccc(C)cc2)ccc1N=Cc1c(C)[nH]n(-c2ccccc2)c1=O returned ATG4B inh -14, FAS TE block 55*, NadD block 21, SUMO Mot1 rescue -10, Calb FLC -3 and FAS-TE conf 40.
Screening C=CCN1c2ccccc2[C@]23C[C@@H](C(=O)OC)N(C(=O)NC4CCCC4)C2=NC(C(=O)OC)=C(C(=O)OC)[C@H]13 returned ATG4B inh -6, FAS TE block 75*, NadD block 1, SUMO Mot1 rescue -1, Calb FLC 5 and FAS-TE conf 0.
CCOC(=O)c1cocc1C(=O)O was read as ATG4B inh 6, FAS TE block -5 and NadD block 1.
`O=S(=O)(c1ccc(Cl)s1)N1CCc2ccccc2C1` gave ATG4B inh 11, FAS TE block 18, NadD block -5, SUMO Mot1 rescue 122 and Calb FLC 6.
For O=C(c1ccc(Cl)c([N+](=O)[O-])c1)N1CCN(S(=O)(=O)c2ccc(Cl)cc2)CC1 the results were ATG4B inh -5, FAS TE block 51*, NadD block -3, SUMO Mot1 rescue -2 and FAS-TE conf 30*.

Assay outcomes deposited in PubChem BioAssay by several laboratories.
